# Measurements reported in the supplement of paper PMC4466140.
# B1: unnamed (peptide)
# chain: NIKVLLNPKLGKPVK
# Assays:
# Assay in all cases: SPOT peptide array binding signal intensity (averaged, normalized) (arbitrary units (background-subtracted, floor 0; scale differs between SH3 domains)); higher = stronger binding of the SH3 domain to the peptide
# AgAbp1 = target: AgAbp1
# Summary of the method: (§1)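 Spot intensities were captured after detection with anti-GST antibody, an HRP-linked anti-mouse secondary and luminol, and quantified with Genespotter. The probes were GST-fused SH3 domains from four yeast species, produced in E. coli BL21(DE3), purified on glutathione Sepharose and incubated at 10 μg/ml overnight at 4°C on cellulose-bound synthetic 15-mer peptides with cysteines replaced by serines. Binding signal is the normalized, background-subtracted spot intensity averaged over replicates, and its arbitrary units differ between domains.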
# AgBbc1 = target: AgBbc1
# Summary of the method: as §1
# AgBem1-D1 = target: AgBem1-D1
# Summary of the method: as §1
# AgBzz1-D1 = target: AgBzz1-D1
# Summary of the method: as §1
# AgBzz1-D2 = target: AgBzz1-D2
# Summary of the method: as §1
# AgCyk3 = target: AgCyk3
# Summary of the method: as §1
# AgFus1 = target: AgFus1
# Summary of the method: as §1
# AgHof1 = target: AgHof1
# Summary of the method: as §1
# AgHse1 = target: AgHse1
# Summary of the method: as §1
# AgLsb1 = target: AgLsb1
# Summary of the method: as §1
# AgLsb4 = target: AgLsb4
# Summary of the method: as §1
# AgMyo5 = target: AgMyo5
# Summary of the method: as §1
# AgNbp2 = target: AgNbp2
# Summary of the method: as §1
# AgRvs167 = target: AgRvs167
# Summary of the method: as §1
# AgSho1 = target: AgSho1
# Summary of the method: as §1
# AgSla1-D1-D2 = target: AgSla1-D1-D2
# Summary of the method: as §1
# AgSla1-D3 = target: AgSla1-D3
# Summary of the method: as §1
# CaAbp1-D1 = target: CaAbp1-D1
# Summary of the method: as §1
# CaAbp1-D2 = target: CaAbp1-D2
# Summary of the method: as §1
# CaBbc1 = target: CaBbc1
# Summary of the method: as §1
# CaBem1-D1 = target: CaBem1-D1
# Summary of the method: as §1
# CaBzz1-D1 = target: CaBzz1-D1
# Summary of the method: as §1
# CaBzz1-D2 = target: CaBzz1-D2
# Summary of the method: as §1
# CaCyk3 = target: CaCyk3
# Summary of the method: as §1
# CaFus1 = target: CaFus1
# Summary of the method: as §1
# CaHof1 = target: CaHof1
# Summary of the method: as §1
# CaHse1 = target: CaHse1
# Summary of the method: as §1
# CaLsb1 = target: CaLsb1
# Summary of the method: as §1
# CaLsb4 = target: CaLsb4
# Summary of the method: as §1
# CaMyo5 = target: CaMyo5
# Summary of the method: as §1
# CaNbp2 = target: CaNbp2
# Summary of the method: as §1
# CaRvs167 = target: CaRvs167
# Summary of the method: as §1
# CaRvs167-3 = target: CaRvs167-3
# Summary of the method: as §1
# CaSho1 = target: CaSho1
# Summary of the method: as §1
# CaSla1-D1-D2 = target: CaSla1-D1-D2
# Summary of the method: as §1
# CaSla1-D3 = target: CaSla1-D3
# Summary of the method: as §1
# ScAbp1 = target: ScAbp1
# Summary of the method: as §1
binder,measurement,setting,value
B1,SPOT peptide array binding signal intensity,AgAbp1,15
same,SPOT peptide array binding signal intensity,AgBbc1,10.2
same,SPOT peptide array binding signal intensity,AgBem1-D1,4
same,SPOT peptide array binding signal intensity,AgBzz1-D1,13
same,SPOT peptide array binding signal intensity,AgBzz1-D2,73.5
same,SPOT peptide array binding signal intensity,AgCyk3,≤ 0
same,SPOT peptide array binding signal intensity,AgFus1,316
same,SPOT peptide array binding signal intensity,AgHof1,17
same,SPOT peptide array binding signal intensity,AgHse1,760
same,SPOT peptide array binding signal intensity,AgLsb1,≤ 0
same,SPOT peptide array binding signal intensity,AgLsb4,61
same,SPOT peptide array binding signal intensity,AgMyo5,2.5
same,SPOT peptide array binding signal intensity,AgNbp2,31.5
same,SPOT peptide array binding signal intensity,AgRvs167,4
same,SPOT peptide array binding signal intensity,AgSho1,108
same,SPOT peptide array binding signal intensity,AgSla1-D1-D2,39.5
same,SPOT peptide array binding signal intensity,AgSla1-D3,7.5
same,SPOT peptide array binding signal intensity,CaAbp1-D1,407
same,SPOT peptide array binding signal intensity,CaAbp1-D2,32.5
same,SPOT peptide array binding signal intensity,CaBbc1,15.2
same,SPOT peptide array binding signal intensity,CaBem1-D1,0.5
same,SPOT peptide array binding signal intensity,CaBzz1-D1,160
same,SPOT peptide array binding signal intensity,CaBzz1-D2,48.5
same,SPOT peptide array binding signal intensity,CaCyk3,≤ 0
same,SPOT peptide array binding signal intensity,CaFus1,968
same,SPOT peptide array binding signal intensity,CaHof1,≤ 0
same,SPOT peptide array binding signal intensity,CaHse1,9
same,SPOT peptide array binding signal intensity,CaLsb1,2
same,SPOT peptide array binding signal intensity,CaLsb4,16
same,SPOT peptide array binding signal intensity,CaMyo5,4.5
same,SPOT peptide array binding signal intensity,CaNbp2,325
same,SPOT peptide array binding signal intensity,CaRvs167,105
same,SPOT peptide array binding signal intensity,CaRvs167-3,752
same,SPOT peptide array binding signal intensity,CaSho1,700
same,SPOT peptide array binding signal intensity,CaSla1-D1-D2,2
same,SPOT peptide array binding signal intensity,CaSla1-D3,26
same,SPOT peptide array binding signal intensity,ScAbp1,48
